# RORgamma inh: qHTS for inhibitors of ROR gamma transcriptional activity. Drosophila S2 Gal4-RORgamma UAS-luciferase reporter, 20 h. Potency, µM (titrated, usually from 53.6 µM), without a hit: at the top dose activity change, negative = inhibition, usual class: inhibitors. 310,000 compounds, 5.4% hits; also: % is scaled to controls: 0 for no effect and ±100 for the full control effect; nearly all actives have a fitted effect of over 60% in size
# Target sequence (P51450 whole entry, looked up, the tested form may be a part): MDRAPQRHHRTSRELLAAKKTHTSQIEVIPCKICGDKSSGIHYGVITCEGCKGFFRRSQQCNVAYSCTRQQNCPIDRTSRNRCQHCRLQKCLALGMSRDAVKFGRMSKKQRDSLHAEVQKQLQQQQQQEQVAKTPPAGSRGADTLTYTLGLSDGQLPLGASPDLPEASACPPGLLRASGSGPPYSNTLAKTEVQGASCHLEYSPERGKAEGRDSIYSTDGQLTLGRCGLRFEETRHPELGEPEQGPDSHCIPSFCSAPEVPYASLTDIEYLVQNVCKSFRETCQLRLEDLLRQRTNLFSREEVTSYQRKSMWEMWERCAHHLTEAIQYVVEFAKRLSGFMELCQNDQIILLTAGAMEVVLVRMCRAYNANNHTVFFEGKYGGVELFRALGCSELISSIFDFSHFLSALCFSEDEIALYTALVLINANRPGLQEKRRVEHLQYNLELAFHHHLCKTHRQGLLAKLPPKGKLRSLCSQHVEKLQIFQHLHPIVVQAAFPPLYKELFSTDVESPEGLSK
#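 Luminescence from a UAS-regulated Photinus luciferase reporter in stably transfected Drosophila Schneider cells is measured; decreased signal marks ROR gamma inhibition. Fusion expression is induced by 700 uM copper sulfate for 20 hr.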
# MCF10A rerep: A quantitative high throughput screen for small molecules that induce DNA re-replication in MCF 10a normal breast cells; MCF 10A DNA re-replication, Hoechst nuclear intensity, 48 h; Potency, µM (doses to about 46.1 µM), for the others: at the highest dose activity, positive = re-replication, usual class: activators; 350,000 compounds, 2.9% hits; AID 624296, 2012; also: % of control where 0% means no effect; nearly all actives have a fitted effect of over 50% in size
# VP16 counter: VP16 counterscreen qHTS for inhibitors of ROR gamma transcriptional activity; 310,000 compounds, 3.5% hits; Potency, µM (highest dose often 53.6 µM), for the others: at the highest dose activity, negative = inhibition, most hits filed as inhibitors; Drosophila S2 Gal4-VP16 UAS-luciferase, luminescence, 20 h;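 also: Gal4-VP16 expression switched on by copper sulfate through the metallothionein promoter; % is scaled to controls: 0 for no effect and ±100 for the full control effect; nearly all actives have a fitted effect of over 50% in size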
# ELG1 DNA repair: qHTS screen for small molecules that inhibit ELG1-dependent DNA repair in human embryonic kidney (HEK293T) cells expressing luciferase-tagged ELG1; 330,000 compounds, 2.3% hits; Potency, µM (highest dose often 46.1 µM), for inactives: at the highest dose activity change, negative = inhibition, hits mostly inhibitors; HEK293T ELG1-luciferase reporter, luminescence, 16 h; DNA damage induced by 5-fluorouridine; also: % is scaled to controls: 0 for no effect and ±100 for the full control effect; nearly all actives have a fitted effect of over 55% in size
#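 5-Fluorouridine DNA damage + compound/DMSO, 2,000 cells/well, 16 h, 37 °C/5% CO2. ONE-Glo, 30 min RT, luminescence. Readout = decrease in reporter signal.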
# SW480 rerep: A quantitative high throughput screen for small molecules that induce DNA re-replication in SW480 colon adenocarcinoma cells; SW480 DNA re-replication, Hoechst DNA content imaging, 48 h; Potency, µM (highest dose often 46.1 µM), for the others: top-dose re-replication activation, actives largely listed as activators; 340,000 compounds, 1.8% hits; also: % of control where 0% means no effect; nearly all actives have a fitted effect of over 55% in size
#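 Hoechst fluorescence of nuclei (405 nm excitation, 500-530 nm emission) measured by plate-scanning imager after 48 hr compound exposure at 37 C; re-replication scored as increased number of nuclei with elevated intensity.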
# An asterisk follows results filed as active; ? = inconclusive; nt = no result given; [ ] = another dose, or the depositor's remark. This is a sample that favours compounds with a hit; in the whole collection about 10% have one here. Calls follow the shape of the dose curve; as a rule, active = well fitted curve in the direction sought with a large enough effect; inconclusive = small, poorly fitted or top-dose-only effect, or another doubt; inactive = no such curve, though single readings can be large; an effect the other way counts as inactive or inconclusive. Potency is read from the fitted curve at half-maximal effect.
SMILES,RORgamma inh,MCF10A rerep,VP16 counter,ELG1 DNA repair,SW480 rerep
Cc1ccc2oc(/N=C(\N)NC(=O)C(C)(C)C)nc2c1,0.05µM*,-30%,0.45µM*,?,?
CN(C)C(=S)NC(=O)c1cccc(Cl)c1,0.56µM*,1%,2µM*,0%,-11%
CCn1c(SCC(=O)Nc2nc(-c3ccccc3)cs2)nnc1-c1ccccc1O,-84%,4%,?,21µM*,-7%
C[C@@H]1CN([C@H](C)CO)C(=O)c2cccc(NC(=O)Nc3ccc(F)cc3)c2O[C@H]1CN(C)C(=O)Nc1ccc(C(F)(F)F)cc1,nt,-26%,nt,6.5µM*,4%
O=C(c1cccc2ccccc12)C1CCCN(C(=O)c2ccc(N3CCOCC3)cc2)C1 (centres undefined),?,-2%,-3%,16µM*,?
CCCCNC(=S)N/N=C/C1=CCC2CC1C2(C)C (centres undefined),1.1µM*,?,0.89µM*,?,13%
C=CCN=C1N[C@@H](c2ccc(Br)cc2)C(C(=O)OC)=C(C)N1Cc1ccccc1,29%,nt,-14%,nt,nt
Cc1onc(-c2ccccc2)c1C(=O)c1c[nH]c(C(=O)NCc2ccccn2)c1,33%,5%,9%,16µM*,21%
CCOC(=O)c1c(-c2cccc([N+](=O)[O-])c2)csc1NC(=O)C1CCCCC1,?,?,10µM*,?,11%
CCOc1ccc(-c2cc(CCCC(=O)Nc3cc(OC)ccc3OC)no2)cc1,?,6%,?,-29%,-1%
CCN(CC)S(=O)(=O)c1ccc(N2CCOCC2)c(NC(=O)c2ccccc2)c1,31%,1%,-11%,?,-3%
c1ccc(CC2CCN(C3=Nc4cccc5cccc3c45)CC2)cc1,?,9.2µM*,7.1µM*,6%,?
CNC(=S)N1N=C(c2ccc(C)cc2)CC1c1ccc(Br)cc1 (centres undefined),-94%,8%,7%,?,12%
CCCCNC(=O)Nc1nnc(-c2ccc(OCC)cc2)o1,7.1µM*,-8%,5.6µM*,4%,1%
CCN(C(=O)c1ccco1)c1nc(CC(=O)Nc2ccc(Cl)cc2)cs1,?,12µM*,-6%,?,12µM*
CCOc1cc(C=O)ccc1OCCn1c([N+](=O)[O-])cnc1C,5%,11%,5%,0%,15%
COc1ccc(C(=O)/C=C/C(=O)N(CC(=O)NC2CCCCC2)Cc2cccs2)c(O)c1,7.9µM*,18µM*,5µM*,?,?
CCOc1ccc(-c2c(C)n([O-])c3c([n+]2=O)CCCCC3)cc1,-1%,-1%,-19%,-2%,?
Cc1cccc(-c2cc(C(=O)Nc3sc(C)c(C)c3C(N)=O)c3ccccc3n2)c1,?,0%,?,-13%,-49%
COCCn1c(SCC(=O)Nc2cccc(S(N)(=O)=O)c2)nc2cc(Cl)ccc2c1=O,35%,?,4%,?,?
CC(NC(=O)c1ccc(OC2CCN(C(=O)c3cccnc3)CC2)cc1)C1CC1 (centres undefined),10%,?,-1%,14%,-1%
COc1ccc(Cn2c(=S)[nH]c3cc(OC)c(OC)cc3c2=O)cc1,3.5µM*,?,?,10%,0%
O=C(Nc1cc(S(=O)(=O)N2CCOCC2)ccc1N1CCCC1)c1ccc2c(c1)S(=O)(=O)c1ccccc1C2=O,-11%,2%,5%,10µM*,-4%
COc1cccc(C2CCCN2Cc2nc(-c3sccc3C)oc2C)c1 (centres undefined),28µM*,9%,4%,-1%,-5%
COc1ccc(OCCCC(=O)Nc2cccc(C(C)=O)c2)cc1,18%,10%,-9%,18µM*,-6%
SMILES,RORgamma inh,MCF10A rerep,VP16 counter,ELG1 DNA repair,SW480 rerep
Cn1c(CNC(=O)c2ccco2)nnc1SCC(=O)c1ccc(Br)cc1,11%,0%,-4%,0%,0%
CC1=NN(c2ccc(C)cc2)C(=O)/C1=C\C=C\c1ccccc1,?,?,?,?,-7%
CC1CCCN(S(=O)(=O)c2ccc(NC(=O)C3CC(=O)N(c4ccccc4)C3)cc2)C1 (centres undefined),31%,?,-11%,?,0%
Cc1cccc(N2CCN(C(=O)c3ccc4c(c3)NC(=O)C(CSCc3cccc(F)c3)N4)CC2C)c1 (centres undefined),12%,0%,-4%,22%,?
COc1ccc2[nH]c3nc(SCC(=O)Nc4cccc(NC(C)=O)c4)nnc3c2c1,17%,21µM*,-2%,-3%,-35%
O=C1NCCCC2c3cc(O)c4ccccc4c3OC12N1CCCCC1 (centres undefined),10µM*,nt,?,?,nt
CC(C)N1CCc2c(sc(NC(=O)Cc3ccccc3)c2C(N)=O)C1,-24%,-3%,-1%,-6%,-4%
CCN(CC)C(=O)C(=O)Nc1ccc(F)c(Cl)c1,?,0%,29%[10 µM],?,-5%
O=C(NCc1ccc2[nH]c3c(c2c1)CCCC3)c1ccc(S(=O)(=O)N2CCCCC2)cc1,18%,0%,1%,-11%,2%
O=C(Cc1cccc(NC(=O)C2CCN(C(=O)C3CCC3)CC2)c1)Nc1cccc(C(=O)N2CCCC2)c1,nt,-3%,nt,5%,-9%
COc1cccc(/C=N/NC(=O)c2c(-c3ccccc3)noc2C)c1O,0.35µM*,?,2µM*,?,?
Cn1c(=O)c(=O)n(C)c2cc(N3CCCCC3)c(NS(=O)(=O)c3ccc([N+](=O)[O-])cc3)cc21,-28%,7%,-5%,1%,-11%
COc1ccc(N=C2C(=Nc3ccc(OC)cc3)N(c3ccccc3)C(=S)N2C(=O)c2ccc(Cl)cc2)cc1,14µM*,-3%,?,?,-14%
COc1cc2c(cc1NC(=O)CN(C)Cc1nc3ccccc3c(=O)[nH]1)oc1ccccc12,4.5µM*,11%,11µM*,?,0%
NC(=O)Nc1ccc(C(=O)OCC(=O)Nc2ccc(Cl)cn2)cc1,5%,2%,-7%,15%,3%
CCOc1ccc(-c2nnc(-c3ccc(OC)cc3)o2)cc1,-14%,14%,?,?,-5%
Cc1ccc(NC(=S)N2CCN(c3ncccn3)CC2)c(C)c1,35µM*,-2%,?,-19%,-13%
COc1ccc(C(CC(=O)N2CCCC2)c2c(O)cc(OC)cc2OC)cc1 (centres undefined),-7%,0%,1%,1%,-8%[9.22 µM]
Clc1ccc(-c2nnc(CSc3nnc(-c4cccs4)n3Cc3ccccc3)o2)cc1,?,?,18µM*,-18%,2%
